Assay results: PubChem BioAssay
The other results are listed elsewhere or left out. Activity calls are given as the source filed them.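 The calls were made as follows, unless noted: active = mean inhibition above about 50% in the one-dose retest (limit read from the data); inactive = the rest.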

Legend:
[1] = biological target: Sentrin-specific protease 8 (Homo sapiens) (UniProt Q96LD8); test: SENP8 protease inhibitors, retest, confirmation, biochemical, luminescence, single concentration (AID 488912;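 active = mean inhibition across replicates above about 50%, limit read from the data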); conditions: Recombinant SENP8, Z-RLRGG-aminoluciferin luminescence, 60 min; at 12.5 µM; stronger effect = higher value
Chain of Sentrin-specific protease 8 (Homo sapiens) (Q96LD8 whole entry, looked up): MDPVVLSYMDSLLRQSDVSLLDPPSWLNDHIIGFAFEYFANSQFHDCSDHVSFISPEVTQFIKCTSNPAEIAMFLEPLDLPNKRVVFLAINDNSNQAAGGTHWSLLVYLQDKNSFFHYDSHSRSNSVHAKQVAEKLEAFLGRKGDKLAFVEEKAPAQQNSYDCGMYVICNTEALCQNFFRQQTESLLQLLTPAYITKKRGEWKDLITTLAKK

[2] = biological target: Sentrin-specific protease 6 (Homo sapiens) (UniProt Q9GZR1); test: SENP6 protease inhibitors, confirmation, biochemical, luminescence, single concentration (AID 488915); conditions: recombinant SENP6, Z-RLRGG-aminoluciferin luminescence; at 12.5 µM; stronger effect = higher value
Chain of Sentrin-specific protease 6 (Homo sapiens) (Q9GZR1 628-1112 limits assumed): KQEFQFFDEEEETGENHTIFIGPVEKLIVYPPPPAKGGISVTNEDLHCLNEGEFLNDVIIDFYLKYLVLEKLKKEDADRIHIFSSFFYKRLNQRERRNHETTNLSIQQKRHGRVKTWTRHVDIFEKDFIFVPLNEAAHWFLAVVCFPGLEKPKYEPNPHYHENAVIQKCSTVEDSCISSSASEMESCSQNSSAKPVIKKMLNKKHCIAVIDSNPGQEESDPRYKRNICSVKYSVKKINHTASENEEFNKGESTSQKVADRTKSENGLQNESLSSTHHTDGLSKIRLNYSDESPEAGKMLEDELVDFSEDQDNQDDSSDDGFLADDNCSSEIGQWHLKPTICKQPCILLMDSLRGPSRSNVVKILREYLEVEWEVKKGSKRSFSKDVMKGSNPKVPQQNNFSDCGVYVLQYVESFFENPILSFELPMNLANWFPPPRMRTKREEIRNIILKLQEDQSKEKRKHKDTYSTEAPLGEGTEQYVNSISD

[3] = biological target: Sentrin-specific protease 7 (Homo sapiens) (UniProt Q9BQF6); test: SENP7 protease inhibitors, retest, confirmation, biochemical, luminescence, single concentration (AID 488917); conditions: recombinant SENP7, Z-RLRGG-aminoluciferin luminescence, 40 min; at 12.5 µM; stronger effect = higher value
Chain of Sentrin-specific protease 7 (Homo sapiens) (Q9BQF6 706-1050 limits assumed): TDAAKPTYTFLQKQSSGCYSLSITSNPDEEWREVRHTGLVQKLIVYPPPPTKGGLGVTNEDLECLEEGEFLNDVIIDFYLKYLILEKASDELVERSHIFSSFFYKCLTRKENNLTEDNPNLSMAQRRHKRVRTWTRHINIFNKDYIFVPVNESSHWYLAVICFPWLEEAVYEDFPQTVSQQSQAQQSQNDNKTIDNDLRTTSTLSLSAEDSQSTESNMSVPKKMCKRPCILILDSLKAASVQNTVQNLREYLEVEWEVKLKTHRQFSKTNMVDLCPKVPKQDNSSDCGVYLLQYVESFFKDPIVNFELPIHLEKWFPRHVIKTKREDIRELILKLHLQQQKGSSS

[4] = biological target: Caspase-3 (Homo sapiens) (UniProt P42574); test: caspase-3 protease inhibitors, confirmation, selectivity assay for SENP inhibitor project, biochemical, single concentration (AID 488918;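 active = mean inhibition above about 50%, limit read from the data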;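 also: plate controls were enzyme with DMSO for no effect and wells without caspase-3 for full effect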); conditions: purified caspase-3, Z-DEVD-aminoluciferin luminescence, 60 min; at 12.5 µM; stronger effect = higher value
Chain of Caspase-3 (Homo sapiens) (P42574 28-227 limits assumed): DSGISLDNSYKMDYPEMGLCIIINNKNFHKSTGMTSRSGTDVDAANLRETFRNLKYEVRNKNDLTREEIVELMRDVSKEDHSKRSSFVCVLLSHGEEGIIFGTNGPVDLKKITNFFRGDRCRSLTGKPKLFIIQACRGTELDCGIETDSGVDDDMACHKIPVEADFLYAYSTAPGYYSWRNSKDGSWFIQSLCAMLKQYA

[5] = luciferase luminescence interference by compounds, confirmation, artefact control for SENP inhibitor project, biochemical, single concentration, SENP8 reaction pre-completed (AID 488919;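 active = mean inhibition above about 50% when retested at one dose, limit read from the data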;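 also: plate controls were DMSO wells with completed reaction for no effect and substrate without enzyme for full effect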); conditions: Pre-incubated SENP8/Z-RLRGG-aminoluciferin, at 12.5 µM, stronger effect = higher value
[6] = biological target: Tumor necrosis factor receptor superfamily member 10B (Homo sapiens) (UniProt O14763); test: caspase-8 TRAIL sensitization, hit retest, confirmation, cell-based, NB7+caspase-8, with/without TRAIL, luminescence panel (AID 651596; in the data active = activity above about 50%); conditions: NB7 neuroblastoma + caspase-8, TRAIL sensitization, luminescence viability, with TRAIL, mean of runs, at 10 µM, stronger effect = higher value
Chain of Tumor necrosis factor receptor superfamily member 10B (Homo sapiens) (O14763 whole entry, looked up): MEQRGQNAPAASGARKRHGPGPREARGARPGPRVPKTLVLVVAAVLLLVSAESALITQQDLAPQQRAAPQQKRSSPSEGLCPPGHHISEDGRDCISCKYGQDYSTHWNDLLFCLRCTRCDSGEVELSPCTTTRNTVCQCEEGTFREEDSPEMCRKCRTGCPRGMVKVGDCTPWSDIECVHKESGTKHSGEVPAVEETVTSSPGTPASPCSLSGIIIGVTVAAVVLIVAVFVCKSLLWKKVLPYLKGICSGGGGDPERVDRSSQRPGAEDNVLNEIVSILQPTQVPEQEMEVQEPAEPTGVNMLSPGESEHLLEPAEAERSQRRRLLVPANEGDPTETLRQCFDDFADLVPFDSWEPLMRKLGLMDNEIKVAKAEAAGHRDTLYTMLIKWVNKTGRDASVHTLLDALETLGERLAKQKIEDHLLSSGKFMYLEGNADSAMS

[7] = as above; conditions: NB7 neuroblastoma + caspase-8, without TRAIL, luminescence viability, without TRAIL, mean of runs, at 10 µM
[8] = biological target: Protein Mdm4 (Homo sapiens) + E3 ubiquitin-protein ligase Mdm2 (Homo sapiens) (UniProt O15151+Q00987); test: retested Mdm2-MdmX interaction blockers, confirmation, cell-based, luminescence, single concentration, set 2 (AID 504601;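 active = mean inhibition of the luminescence signal across two replicates at or above 26 percent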); conditions: SaOS-2 split-luciferase Mdm2/MdmX complementation, at 8 µM, stronger effect = higher value
Chain of Protein Mdm4 (Homo sapiens) + E3 ubiquitin-protein ligase Mdm2 (Homo sapiens) (O15151 whole entry, looked up): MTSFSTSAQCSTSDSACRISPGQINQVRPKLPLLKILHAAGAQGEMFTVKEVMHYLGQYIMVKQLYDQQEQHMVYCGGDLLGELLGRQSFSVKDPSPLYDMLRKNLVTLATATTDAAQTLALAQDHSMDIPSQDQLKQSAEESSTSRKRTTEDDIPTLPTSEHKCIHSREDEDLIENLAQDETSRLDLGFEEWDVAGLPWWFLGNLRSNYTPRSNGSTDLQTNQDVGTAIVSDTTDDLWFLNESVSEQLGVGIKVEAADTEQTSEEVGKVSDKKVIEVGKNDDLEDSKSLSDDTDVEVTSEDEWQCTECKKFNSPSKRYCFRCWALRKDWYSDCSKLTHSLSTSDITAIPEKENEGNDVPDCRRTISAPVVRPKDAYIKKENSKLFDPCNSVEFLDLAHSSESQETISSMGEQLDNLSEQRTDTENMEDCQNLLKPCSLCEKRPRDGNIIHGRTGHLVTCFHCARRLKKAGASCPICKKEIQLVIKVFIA
Chain of Protein Mdm4 (Homo sapiens) + E3 ubiquitin-protein ligase Mdm2 (Homo sapiens) (Q00987 whole entry, looked up): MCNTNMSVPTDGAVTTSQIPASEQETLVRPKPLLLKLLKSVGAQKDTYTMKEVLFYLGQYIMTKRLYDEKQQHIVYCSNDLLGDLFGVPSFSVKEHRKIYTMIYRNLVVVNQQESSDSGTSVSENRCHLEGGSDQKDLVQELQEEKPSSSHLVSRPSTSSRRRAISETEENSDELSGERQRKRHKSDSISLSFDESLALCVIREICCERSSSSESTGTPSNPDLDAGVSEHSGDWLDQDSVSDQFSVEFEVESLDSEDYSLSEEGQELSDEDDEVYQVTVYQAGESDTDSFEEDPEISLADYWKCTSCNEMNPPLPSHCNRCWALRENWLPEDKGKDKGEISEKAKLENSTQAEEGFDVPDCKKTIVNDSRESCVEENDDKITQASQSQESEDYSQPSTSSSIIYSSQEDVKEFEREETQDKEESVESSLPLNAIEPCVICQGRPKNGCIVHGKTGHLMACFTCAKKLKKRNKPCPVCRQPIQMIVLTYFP

[9] = Apaf-1 inhibitors, single-dose retest, confirmation, biochemical, fluorescence, DEVD-Rh110, 20 µM (AID 504614;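 active = mean inhibition of at least 40% at 20 µM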;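 also: plate controls were DMSO wells for no effect and DEVD-CHO caspase inhibitor control wells for full effect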); conditions: reconstituted apoptosome, caspase-3 DEVD-Rh110 fluorescence; at 20 µM; stronger effect = higher value
[10] = Rh110 fluorescence interference by putative Apaf-1 inhibitors, confirmation, artefact control for Apaf-1 inhibitor project, biochemical, 20 µM (AID 504615;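 active = signal rise of 40% or more at 20 µM, treated as a fluorescence artifact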); conditions: quenched caspase reaction, at 20 µM, stronger effect = higher value
[11] = fluorescence interference of Apaf-1 inhibitor hits, dose response, artefact control for Apaf-1 inhibitor project (AID 588538; call rule not given here); conditions: fluorescence interference counterscreen, Apaf-1 assay format
[12] = inhibitors of PAF-induced NF-kB signaling, retest, confirmation, cell-based, GFP fluorescence, single concentration (AID 602472; in the data active = inhibition above about 40%;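 also: stimulus PAF is a Pseudomonas aeruginosa filtrate and not platelet activating factor; plate controls were DMSO wells with stimulus for no effect and unstimulated DMSO wells for full effect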); conditions: KKLEB CF airway cells, overnight, at 5 µM, stronger effect = higher value
[13] = inhibitors of PAF-induced NFkB signaling in CF airway cells, dose response, cell-based, uHTS hits, panel, cytotoxicity readout (AID 624344); conditions: CF bronchial epithelial cells, PAF-induced NFkB reporter inhibition, with PAF, run 1; at 79 µM (top of the series) unless noted
[14] = as above; conditions: CF bronchial epithelial cells, PAF-induced NFkB reporter inhibition, with PAF, run 2; at 79 µM (top of the series) unless noted

## Cc1cccc(NC(=O)/C=C/c2ccc3c(c2)OCO3)n1
[1]
  inhibition: 81.3% (active)
[2]
  inhibition: 81% (active)
[3]
  inhibition: 95.8% (active)
[4]
  inhibition: 87.1% (active)
[5]
  inhibition: 73% (active)
[6]
  activity: 80.4%
[7]
  activity: 75.4%

## O=C(Nc1ccc(Cl)cn1)c1ccc2c(c1)OCCO2
[1]
  inhibition: -5.1% (inactive)
[2]
  inhibition: 71.4% (active)
[3]
  inhibition: 92.9% (active)
[4]
  inhibition: 82.8% (active)
[5]
  inhibition: 76.4% (active)
[6]
  activity: 67.6%
[7]
  activity: 71.8%

## O=C(/C=C/Sc1ncn[nH]1)c1ccc(Cl)cc1
[8]
  inhibition: 103% (active)

## CCOC(=O)/C=C/C(=O)OCC(=O)NC(c1ccccc1)c1ccccc1
[8]
  inhibition: 99.7% (active)

## CCOC(=O)c1ccc(Nc2cc3ccccc3c(=O)[nH]2)cc1
[1]
  inhibition: 28.7% (inactive)
[2]
  inhibition: 63.5% (active)
[3]
  inhibition: 31.6% (inactive)
[4]
  inhibition: 9.8% (inactive)
[5]
  inhibition: -2.7% (inactive)
[9]
  inhibition: 62.4% (active)
[10]
  activation (fluorescence interference): 11.7% (inactive)
[11]
  IC50: > 100 µM (inactive)

## C(=N\Nc1ccc2ccccc2n1)/c1ccc2c(c1)OCO2
[1]
  inhibition: 97.7% (active)
[2]
  inhibition: 98.3% (active)
[3]
  inhibition: 102% (active)
[4]
  inhibition: 93.2% (active)
[5]
  inhibition: 71.3% (active)
[6]
  activity: 51.5%
[7]
  activity: 31.6%

## CC(=O)c1ccc(S(=O)(=O)N2CCN(C(=O)/C=C/c3ccc4ccccc4n3)CC2)cc1
[8]
  inhibition: 85.2% (active)

## O=C(CCCN1C(=O)/C(=C/c2ccccc2)SC1=S)Nc1ccc(O)cc1
[8]
  inhibition: 80.2% (active)

## O=C(Nc1nnc(S(=O)(=O)N2CCCCCC2)s1)c1cccc(Br)c1
[1]
  inhibition: 42.1% (inactive)
[2]
  inhibition: 31.9% (inactive)
[3]
  inhibition: 21.7% (inactive)
[4]
  inhibition: 28.6% (inactive)
[5]
  inhibition: 29.4% (inactive)
[12]
  inhibition: 77.4% (active)
[13]
  inhibition: 83%
[14]
  inhibition: 68.3%
